In all, about 1,700 compounds went through this assay and about 720 (42%) were called active. So high a share suggests a set chosen from earlier hits. The list is a sample of the results. Unmarked numbers belong to inactive results.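 How the source made its calls: active means calcium response below the same-plate mean of wells given acetylcholine alone at its 80%-effect dose, minus 3 SD; inactive means the rest.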

The text below walks through data of PubChem BioAssay AID677 (Vanderbilt High Throughput Screening Facility, 2007).

Chain of Muscarinic acetylcholine receptor M1 (Rattus norvegicus) (P08482 whole entry, looked up): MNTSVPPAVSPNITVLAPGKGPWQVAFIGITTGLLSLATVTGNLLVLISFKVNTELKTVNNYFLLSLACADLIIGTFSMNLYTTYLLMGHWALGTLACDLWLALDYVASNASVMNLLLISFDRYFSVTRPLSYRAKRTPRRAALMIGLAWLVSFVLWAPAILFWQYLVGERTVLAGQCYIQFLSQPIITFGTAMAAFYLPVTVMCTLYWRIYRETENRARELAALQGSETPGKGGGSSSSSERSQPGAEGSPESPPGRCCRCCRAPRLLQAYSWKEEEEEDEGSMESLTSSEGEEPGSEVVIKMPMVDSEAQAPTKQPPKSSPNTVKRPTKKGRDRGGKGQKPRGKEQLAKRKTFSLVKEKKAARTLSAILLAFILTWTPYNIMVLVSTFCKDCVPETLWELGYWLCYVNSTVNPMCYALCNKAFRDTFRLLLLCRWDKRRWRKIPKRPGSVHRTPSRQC

The assay concerns the target Muscarinic acetylcholine receptor M1 (Rattus norvegicus) (UniProt P08482). As to the kind of experiment: rat M1 muscarinic receptor antagonists, confirmation, CHO cells, Fluo-4 calcium, duplicate (AID 677).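 Further: raw fluorescence intensity difference in arbitrary instrument units and not normalized.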 The settings on record: ACh EC80 antagonism, at 10 µM, active compounds read low.
Turning to `COc1ccc(C2NCc3ccc4c(c3-n3cccc32)OCO4)cc1OC` (stereo not given), the calcium response (max-min fluorescence) is 455 (active). Turning to `Fc1ccc(N2CCN(Cc3ccc4c(c3)OCO4)CC2)cc1`, the calcium response (max-min fluorescence) was 588. Consider `COc1ccc(CN2CCN(c3ccccc3F)CC2)c(OC)c1`, for which the calcium response (max-min fluorescence) was 547. In the case of `CC[N+]1(C)CCCC(OC(=O)C(O)(c2ccccc2)c2ccccc2)C1` (stereo not given), the calcium response (max-min fluorescence) is 17.5 (active). Consider `CCOC(=O)C1SC2(C(F)(F)C(F)F)CC1(O)c1c(c(OC)c3occc3c1OC)O2` (stereo not given), for which the calcium response (max-min fluorescence) was 516.
